Assay outcomes as filed in PubChem.
SKKanGAS inh: inhibitors of SKKanGAS S. pyogenes growth in kanamycin (SK-promoter or general growth effect); BacTiter-Glo, 6 h; inhibition, % at 7.5 µM; 1.3% of 300,000 active; AID 1662;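 active means mean replicate score, as percent of positive control median, at least 50; inconclusive means mean below 50 but one replicate at or above 50; inactive means mean and every replicate below 50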;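 further: strain carries kanamycin resistance gene driven by streptokinase promoter and grows in 40 µg/ml kanamycin; loss of luminescence reflects streptokinase promoter inhibition or plain growth inhibition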
Calb FLC: C. albicans growth modulation with fluconazole | growth inhibition, % (concentration not given with the values) | 0.57% of 300,000 active | AID 1979 | C. albicans CaCi-2 (fluconazole-resistant clinical isolate) + fluconazole, Alamar Blue growth, 48 h;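 active means growth inhibition above about 58% in most replicates, limit read from the data, passing the limit was not always enough; inconclusive means exactly half the replicates above a set limit; inactive means most replicates below a set limit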;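 further: all wells also contain fluconazole at 8 µg/ml as a sub-toxic cotreatment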
PfHsp90 set2: reduces growth (ATP signal) of yeast expressing P. falciparum Hsp90; 0.32% of 310,000 active; inhibition, % at 9.4 µM; S. cerevisiae expressing PfHsp90, BacTiter-Glo ATP, 48 h; yeast lacking PDR1 and PDR3 efflux regulators;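 active means every replicate shows inhibition above about 80%, whatever the replicate mean, limit read from the data; inconclusive means mean inhibition reaches the set limit but some replicate falls short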
tim23-1 inh: tim23-1 yeast growth inhibition; S. cerevisiae tim23-1 growth, BacTiter-Glo luminescence, 24 h; inhibition, % at 20 µM; 1.3% of 330,000 active; AID 463212;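 active means growth inhibition of the mutant yeast at or above 50%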;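 further: temperature-sensitive mutant grown at 25 °C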
tim10-1 inh: tim10-1 yeast growth inhibition; AID 463190; S. cerevisiae tim10-1 ts strain growth, BacTiter-Glo, 24 h; inhibition, % at 20 µM; 2.2% of 330,000 active;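 active means inhibition of at least 40%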;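 further: mutant grown at 25 °C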
TIM10 inh: TIM10 yeast growth inhibition; inhibition, % at 10 µM; S. cerevisiae TIM10 strain growth, BacTiter-Glo luminescence, 24 h; 1.4% of 330,000 active;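 active means inhibition of 40% or more at the single tested concentration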;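 further: wild-type TIM10 isogenic control strain grown at permissive 25 °C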
tim10-1 confirm: confirmation of tim10-1 mutant yeast growth inhibitors; shares compounds with tim10-1 inh; S. cerevisiae tim10-1 ts strain growth, BacTiter-Glo, 24 h; inhibition, % at 20 µM; 56% of 7,400 active; AID 463213;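 active means inhibition of yeast growth at or above a set limit in either of two repeat tests at 20 µM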;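 further: tim10-1 mutant grown at permissive 25 °C to find synthetic lethal compounds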
TIM10 conf: confirmation of TIM10 yeast growth inhibitors; 63% of 4,600 active; inhibition, % at 10 µM; S. cerevisiae tim10 strain growth, BacTiter-Glo luminescence, 24 h; shares compounds with TIM10 inh; AID 463215;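 active means inhibition of yeast growth at or above a set limit in either of two replicates at 10 µM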; further: this counterscreen used the strain with wild-type TIM10
tim23-1 confirm: confirmation of tim23-1 mutant yeast growth inhibitors; shares compounds with tim23-1 inh; S. cerevisiae tim23-1 growth, BacTiter-Glo luminescence, 24 h; inhibition, % at 20 µM; 83% of 4,400 active; AID 463218;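 active means inhibition above about 39% in either of two replicate wells at 20 µM, limit read from the data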;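 further: temperature-sensitive tim23-1 mutant grown at 25 °C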
Numbers stand for hits; i = inactive; ? = inconclusive; nt = no result shown. Shown are actives, neighbours in structure and some others; about 4.7% of the full set was active somewhere.

SMILES	SKKanGAS inh	Calb FLC	PfHsp90 set2	tim23-1 inh	tim10-1 inh	TIM10 inh	TIM10 conf	others
COC(=O)c1ccccc1NC(=O)c1sc(N)nc1C	nt	nt	i	i	i	i	nt
COC(=O)CCSc1nc(N2CCOCC2)c2c(c1C#N)CC(C)(C)OC2	i	i	i	i	i	i	nt
O=C(/C=C/c1ccc(-c2ccccc2)o1)c1ccccc1	i	i	i	i	i	54	48	tim10-1 confirm=59
O=C1C2C(c3ccccc3)C=CC(c3ccccc3)C2C(=O)N1c1ccncc1 (stereo not drawn)	i	i	i	53	41	i	nt	tim10-1 confirm=36;tim23-1 confirm=49
CC1(C)COC(/C=C/c2cccc([N+](=O)[O-])c2)=N1	i	?	i	58.8	60.0	46.8	45.5	tim10-1 confirm=42.6;tim23-1 confirm=40.5
COc1ccccc1NC(=O)c1coc(=O)c(Br)c1	i	i	i	i	i	i	nt
CN(C)c1ccc(/C=C(/C(=O)c2ccc(Cl)cc2Cl)n2cncn2)cc1	i	i	i	54	53	51	i	tim10-1 confirm=41;tim23-1 confirm=56
Cc1ccccc1OCCCN1C(=O)C(=O)c2cccc(C)c21	i	i	i	74	54	i	nt	tim10-1 confirm=39;tim23-1 confirm=i
O=C(N/N=C/c1cccc(Br)c1)c1ccc(Cn2cc(Br)cn2)o1	i	i	i	76	49	68	81	tim10-1 confirm=60;tim23-1 confirm=83
N/C(=N\OC(=O)c1ccc(F)cc1)c1ccccc1	i	i	i	73	68	63	61	tim10-1 confirm=64;tim23-1 confirm=76
O=[N+]([O-])c1cnc(Sc2ccncn2)s1	i	i	103.0	68.5	46.8	81.9	95.4	tim10-1 confirm=49.1;tim23-1 confirm=52.6
O=C(NCC(=O)N(c1ccccc1)C(C(=O)NC1CCCCC1)c1ccncc1)c1ccco1 (stereo not drawn)	i	i	i	i	i	i	nt
CC(=O)c1ccc(NC(=S)NC2CCCC(C)C2C)cc1 (stereo not drawn)	i	i	i	i	45	47	36	tim10-1 confirm=43
CCOC(=O)CSc1n[nH]c(-c2ccco2)n1	i	i	i	i	i	i	nt
Cc1cccc(CS(=O)(=O)c2ncc(Cl)c(C(=O)Nc3c(C)cccc3C)n2)c1	i	i	i	55.8	46.2	i	nt	tim10-1 confirm=i;tim23-1 confirm=i
CNC(=O)c1ccsc1NC(=O)c1ccc2c(c1)CCCC2	i	i	i	63	49	54	47	tim10-1 confirm=30;tim23-1 confirm=72
NC(=S)N/N=C/c1ccc(-c2cc(Cl)ccc2Cl)o1	i	93	i	54	44	45	39	tim10-1 confirm=i;tim23-1 confirm=62
C/C(CCc1oc2ccc(Br)cc2c1-c1ccc(C)o1)=N/O	i	i	i	i	i	i	nt
CC(C)(C)CC(C)(C)NC(=O)CSCC(=O)Nc1ccc2ccccc2c1	i	i	i	67	64	i	nt	tim10-1 confirm=35;tim23-1 confirm=52
Cc1ccc(S(=O)(=O)N(Cc2ccc([N+](=O)[O-])cc2)C(=O)N2CCN(C)CC2)cc1	i	i	i	i	i	i	nt
CN(C(=O)c1cccc(C#CC(C)(C)O)c1)C1CCCN(Cc2ccccc2F)C1 (stereo not drawn)	i	i	i	i	i	i	nt
CCc1nc2sc3ccccc3c(=O)c2c(=O)n1Cc1ccco1	i	i	i	53	69	i	nt	tim10-1 confirm=61;tim23-1 confirm=62
O=C(Nc1ccc(S(=O)(=O)Nc2ncccn2)cc1)c1ccccc1NS(=O)(=O)c1ccc(Cl)cc1	i	i	i	i	i	i	nt
Cc1cc(C)n(C(C[N+](=O)[O-])c2ccc(Cl)cc2)n1 (stereo not drawn)	i	i	i	75.7	41.8	76.8	67.5	tim10-1 confirm=54.0;tim23-1 confirm=i
O=C(N/N=C/c1ccc(O)cc1)c1cccc(C(F)(F)F)c1	i	i	i	i	i	i	nt
SMILES	SKKanGAS inh	Calb FLC	PfHsp90 set2	tim23-1 inh	tim10-1 inh	TIM10 inh	TIM10 conf	others
O=C(Nc1ccccc1)c1ccccc1O	i	i	i	i	i	i	nt
C#CCOCCOCCOCCNc1nc(N2CCN(C(=O)CCCCCCCCCCNC(=O)[C@H](CCCCN)n3cc(CCCC(=O)O)nn3)CC2)nc(N2CCN(C(=O)CCCCCCCCCCNC(=O)[C@H](CCCN=C(N)N)n3cc(C[C@@H](C)CC)nn3)CC2)n1	i	i	i	52	44	i	nt	tim10-1 confirm=38;tim23-1 confirm=53
Cc1cc(S(=O)(=O)N2CCOCC2)ccc1OCC(=O)NCCN1CCOCC1	i	i	i	i	i	i	nt
Cc1ccnc(Nc2nc(-c3c(C)nc4sccn34)cs2)c1	i	i	i	i	44	45	32	tim10-1 confirm=i
CC1=NN(c2ccccc2)C(=O)/C1=C\c1ccc(Br)s1	i	i	i	57	42	i	nt	tim10-1 confirm=39;tim23-1 confirm=67
Fc1ccccc1CNC(=S)Nc1cccc(C(F)(F)F)c1	i	i	i	i	47	43	i	tim10-1 confirm=46
COc1cc(C(=O)OCC(=O)NC2CCCCC2)cc(OC)c1OC	nt	nt	i	i	i	i	nt
Cc1noc(C)c1COc1ccccc1C(=O)NCCOc1ccccc1	nt	nt	i	i	i	i	nt
CC(=O)N1c2ccc(S(=O)(=O)N(C)c3cc(C)ccc3C)cc2CC1C (stereo not drawn)	i	i	i	i	i	i	nt
S=C(NCc1cccs1)Nc1cccc(Cl)c1Cl	i	i	i	56	50	41	i	tim10-1 confirm=32;tim23-1 confirm=56
CCCCn1c(N)c(N(C(=O)CSc2nncn2-c2ccccc2)C2CCCC2)c(=O)[nH]c1=O	nt	nt	i	nt	nt	nt	nt
CCC(C(=O)NCCCN(CC)Cc1ccccc1)n1nc(C)c2sc3ccccc3c2c1=O (stereo not drawn)	i	i	i	i	i	i	nt
COc1cccc(C(=O)Oc2ccc3ccc(O)cc3c2)c1	i	i	nt	57	43	i	nt	tim10-1 confirm=38;tim23-1 confirm=54
NN(Cc1ccccc1)C(=S)Nc1ccc(Cl)c(Cl)c1	i	i	i	71	41	50	51	tim10-1 confirm=66;tim23-1 confirm=69
OCCn1c(C(F)(F)F)nc2ccccc21	i	i	i	i	i	i	nt
O=C(NCc1nc2ccccc2[nH]1)c1ccco1	i	i	i	i	i	i	nt
O=C(c1cccc2ccccc12)n1nnc2ccccc21	i	i	nt	i	66	59	73	tim10-1 confirm=61
COC(=O)c1c(NC(=O)c2cccc(S(=O)(=O)N3CCN(C)CC3)c2)sc(C)c1C	i	i	nt	55	57	i	nt	tim10-1 confirm=42;tim23-1 confirm=47
CCCN1C(=O)c2ccc(C(=O)Nc3ccccc3C(=O)O)cc2C1=O	i	i	i	i	i	i	nt
CC(=O)NCCn1c(SCc2ccc(C)cc2C)nc2ccccc2c1=O	i	i	i	55.9	40.1	i	nt	tim10-1 confirm=i;tim23-1 confirm=i
CC1CCCN(C(=O)c2cccc(S(=O)(=O)N3CCCC3)c2)C1 (stereo not drawn)	nt	nt	i	i	i	i	nt
Cc1ccc(-n2ncc3c2CCCC3NC(=O)c2csnn2)cc1C (stereo not drawn)	i	i	i	51.8	58.6	i	nt	tim10-1 confirm=40.7;tim23-1 confirm=43.5
